Measurements as given in PubChem BioAssay (Tox21).
Inconclusive results are not listed. Calls of active or inactive are those of the source. Unless noted, calls come from the whole dose curve; as a rule, active = well fitted curve in the direction sought with a large enough effect in the repeat runs; inconclusive = weak or mixed curves; inactive = no such curve, though single readings can be large; an effect the other way counts as inactive or inconclusive.

Assays:
[1] = qHTS assay for small molecules that induce genotoxicity in human embryonic kidney cells expressing luciferase-tagged ATAD5 (AID 651632); note: nearly all actives have a fitted effect of over 15% in size
How it was run: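 HEK293T cells carrying a luciferase reporter tagged to ATAD5 were exposed to compound or DMSO vehicle for 16 hr at 37C, 5% CO2. Amplite was added, and after 30 min at room temperature luciferase activity was read as a marker of ATAD5 induction.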

[2] = qHTS assay for small molecule agonists of the p53 signaling pathway - cell viability (AID 651633; calls by dose curve;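 note: p53RE-bla HCT reporter cells with a stable beta-lactamase p53 reporter; series mostly up to about 83 µM; nearly all actives have a fitted effect of over 30% in size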)
How it was run: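 Viability counter-read: CellTiter-Glo luminescence (30 min, room temperature) in the same p53RE-bla plates. These plates had been exposed to compounds for 16 h at 37 C.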

[3] = qHTS assay for small molecules that induce genotoxicity in human embryonic kidney cells expressing luciferase-tagged ATAD5 - cell viability (AID 651634; calls by dose curve; note: nearly all actives have a fitted effect of over 25% in size)
How it was run: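 HEK293T cells expressing luciferase-tagged ATAD5 were exposed to compound or DMSO for 15.5 hr at 37C, 5% CO2. Viability was then read as live-cell protease activity by CellTiter-Fluor fluorescence after 30 min at 37C.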

[4] = qHTS assay for small molecule disruptors of the mitochondrial membrane potential - cell viability (AID 720634; calls by dose curve;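 note: human HepG2 liver cancer cells; series mostly up to about 83 µM; nearly all actives have a fitted effect of over 20% in size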)
How it was run: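 HepG2 cells seeded overnight at 37 C, then exposed to compound or DMSO for 1 hr at 37 C, 5% CO2. m-MPI dye added, then CellTiter-Glo for 30 min at room temperature; viability read as ATP luminescence.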

[5] = qHTS assay for small molecule disruptors of the mitochondrial membrane potential (AID 720635)
How it was run: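 Mitochondrial membrane potential tracked with Mito-MPS dye, red aggregates (ex 540/em 590 nm) against green monomers (ex 490/em 535 nm). Compound treatment 1 hr at 37C, dye 30 min in HepG2.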

[6] = qHTS assay to test for compound auto fluorescence at 590 nm (red) in HepG2 cells (AID 720674)
How it was run: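 We screened compounds on adherent HepG2 cells, incubating them for an hour at 37 C in 5% CO2 before reading emission at 590 nm under 540 nm excitation; values reflect equivalence to Rose Bengal sodium fluorescence.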

[7] = qHTS assay to test for compound auto fluorescence at 535 nm (green) in HepG2 cells (AID 720675)
[8] = qHTS assay to test for compound auto fluorescence at 590 nm (red) in HEK293 cells (AID 720679)
How it was run: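 Autofluorescence equivalency to Rose Bengal sodium, 540/590nm, in HEK293 cells exposed overnight to 23 nL compound per well.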

[9] = qHTS assay to test for compound auto fluorescence at 535 nm (green) in HEK293 cells (AID 720680)
[10] = qHTS assay to test for compound auto fluorescence at 460 nm (blue) in HEK293 cell free culture (AID 720681)
How it was run: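 Blue fluorescence (Ex 405/Em 460 nm, triamterene-equivalent) was read immediately after pin transfer of compound or DMSO into medium (DMEM, 10% FBS) without cells.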

[11] = qHTS assay to test for compound auto fluorescence at 590 nm (red) in HEK293 cell free culture (AID 720683)
How it was run: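 Red-channel autofluorescence of compounds in culture medium (DMEM, 10% FBS), no cells, measured at 540/590 nm. Rose Bengal sodium is the reference fluorophore for equivalence.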

[12] = qHTS assay to test for compound auto fluorescence at 590 nm (red) in HepG2 cell free culture (AID 720684)
How it was run: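 Plate contents were MEM with 10% FBS plus test compound or DMSO, no cells. Fluorescence was recorded with 540 nm excitation and 590 nm emission.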

[13] = qHTS assay to test for compound auto fluorescence at 460 nm (blue) in HepG2 cell free culture (AID 720685)
How it was run: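 Compound (23 nL) or DMSO pinned into cell-free MEM with 10% FBS; blue fluorescence read at 405/460 nm excitation/emission, expressed as auto-fluorescence equivalency to triamterene.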

[14] = qHTS assay to test for compound auto fluorescence at 535 nm (green) in HepG2 cell free culture (AID 720686)
[15] = qHTS assay to test for compound auto fluorescence at 460 nm (blue) in HepG2 cells (AID 720687)
How it was run: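 Blue-channel autofluorescence (Ex/Em 405/460 nm, triamterene-equivalent) was measured after 1 hr compound exposure at 37 C, 5% CO2. Cells were HepG2, plated overnight at 37 C in MEM plus 10% FBS.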

[16] = biological target: Glucocorticoid receptor (Homo sapiens) (UniProt P04150); experiment: qHTS assay to identify small molecule agonists of the glucocorticoid receptor (GR) signaling pathway (AID 720691; active = well fitted activation curve with a large enough effect in the signal ratio in the repeat runs, not every such curve was filed as active; the % refers to the signal ratio)
How it was run: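 GR-bla HeLa cells (beta-lactamase reporter under glucocorticoid response element) were plated 4 h at 37 C/5% CO2, given compounds in DMSO, and incubated 18 h at 37 C. LiveBLAzer B/G FRET substrate was added for 2 h at room temperature, then fluorescence intensity read.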

[17] = qHTS assay to test for compound auto fluorescence at 460 nm (blue) in HEK293 cells (AID 720678)
How it was run: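 Auto fluorescence in the blue band was quantified as triamterene equivalency. HEK293 cells were seeded at 2,000/well, dosed after a 4-5 hr attachment, and kept overnight at 37C before the 405/460 nm reading.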

[18] = qHTS assay to test for compound auto fluorescence at 535 nm (green) in HEK293 cell free culture (AID 720682)
How it was run: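 Using fluorescein as calibrant, autofluorescence was quantified at 485/535 nm in cell-free DMEM containing 10% FBS after pintool addition of compound or vehicle.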

[19] = biological target: Glucocorticoid receptor (Homo sapiens) (UniProt P04150); experiment: qHTS assay to identify small molecule antagonists of the glucocorticoid receptor (GR) signaling pathway (AID 720692; active = well fitted inhibition curve with a large enough effect in the signal ratio in the repeat runs, not every such curve was filed as active; the % refers to the signal ratio)
How it was run: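 GR-bla HeLa cells (beta-lactamase reporter under glucocorticoid response element) were pre-plated 4 h at 37 C, treated with compounds plus 5 nM dexamethasone (final) for 18 h, then read by LiveBLAzer B/G FRET fluorescence after 2 h.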
% is set by controls: 0 for no effect and ±100 for the full control effect.

Sequence of Glucocorticoid receptor (Homo sapiens) (P04150 whole entry, looked up): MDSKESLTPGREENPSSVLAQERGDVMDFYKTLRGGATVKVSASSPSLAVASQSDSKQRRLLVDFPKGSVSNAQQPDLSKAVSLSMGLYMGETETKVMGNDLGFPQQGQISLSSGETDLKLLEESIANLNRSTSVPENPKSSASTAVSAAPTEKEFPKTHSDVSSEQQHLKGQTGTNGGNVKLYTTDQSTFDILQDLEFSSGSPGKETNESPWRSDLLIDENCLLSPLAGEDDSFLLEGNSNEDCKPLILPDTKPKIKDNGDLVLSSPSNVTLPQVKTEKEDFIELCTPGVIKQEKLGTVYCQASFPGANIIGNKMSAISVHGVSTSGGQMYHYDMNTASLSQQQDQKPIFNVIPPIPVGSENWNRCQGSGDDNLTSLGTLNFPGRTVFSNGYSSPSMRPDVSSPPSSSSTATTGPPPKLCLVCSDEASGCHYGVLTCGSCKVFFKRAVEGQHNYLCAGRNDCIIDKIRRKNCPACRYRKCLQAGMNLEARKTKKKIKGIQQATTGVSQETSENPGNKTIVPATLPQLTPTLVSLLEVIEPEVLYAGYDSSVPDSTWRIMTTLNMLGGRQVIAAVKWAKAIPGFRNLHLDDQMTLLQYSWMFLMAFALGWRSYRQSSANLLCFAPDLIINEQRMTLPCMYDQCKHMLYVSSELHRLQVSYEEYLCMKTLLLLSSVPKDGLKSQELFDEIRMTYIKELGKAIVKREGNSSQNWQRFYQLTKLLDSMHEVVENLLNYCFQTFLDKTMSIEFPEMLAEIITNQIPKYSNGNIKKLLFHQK

CCOP(=O)(SC(C)CC)N1CCSC1=O (stereo not given)
inactive: Potency [1] | Potency [2] | Potency [3] | Potency [4] | Potency [5] | outcome [6] | outcome [7] | outcome [8] | outcome [9] | outcome [10] | outcome [11] | outcome [12] | outcome [13] | outcome [14] | outcome [15]

CON(C)C(=O)Nc1ccc(Cl)cc1
inactive: Potency [1] | Potency [2] | outcome [6] | outcome [7] | outcome [8] | outcome [9] | outcome [10] | outcome [11] | outcome [12] | outcome [13] | outcome [14] | outcome [15] | Potency [16]

Cc1ccc(N)c(C)c1
inactive: Potency [1] | Potency [2] | Potency [3] | Potency [5] | outcome [6] | outcome [7] | outcome [8] | outcome [9] | outcome [10] | outcome [11] | outcome [12] | outcome [13] | outcome [14] | outcome [15] | Potency [16]

C[N+]1(CCC(C(N)=O)(c2ccccc2)c2ccccc2)CCCCC1
inactive: Potency [1] | Potency [2] | Potency [3] | Potency [4] | Potency [5] | outcome [6] | outcome [7] | outcome [17] | outcome [8] | outcome [9] | outcome [10] | outcome [18] | outcome [11] | outcome [12] | outcome [13] | outcome [14] | outcome [15] | Potency [16] | Potency [19]

CC[N+]1(CCOC(=O)C(O)(c2ccccc2)c2ccccc2)CCCCC1
inactive: Potency [1] | Potency [3] | Potency [4] | Potency [5] | outcome [6] | outcome [7] | outcome [17] | outcome [8] | outcome [9] | outcome [10] | outcome [18] | outcome [11] | outcome [12] | outcome [13] | outcome [14] | outcome [15] | Potency [16]

CCCN(CCOc1c(Cl)cc(Cl)cc1Cl)C(=O)n1ccnc1
inactive: Potency [1] | Potency [2] | outcome [6] | outcome [7] | outcome [8] | outcome [9] | outcome [10] | outcome [18] | outcome [11] | outcome [12] | outcome [13] | outcome [14] | outcome [15] | Potency [16]

CCCCCCCCCCCCN=C(N)N
inactive: activation [1] -6.24% [at 3.63 µM] | activity change, negative = cytotoxicity [2] -15.7% [at 3.63 µM] | activity, negative = cytotoxicity [3] -6.8% [at 3.63 µM] | fluorescence, relative to Rose Bengal [6] 0.188% [at 3.72 µM] | fluorescence, % of fluorescein control [7] -0.0052% [at 3.72 µM] | fluorescence, % of triamterene [17] -0.0427% [at 3.72 µM] | fluorescence, % of fluorescent control [8] 0.144% [at 3.72 µM] | fluorescence, % of fluorescein [9] 0.14% [at 3.72 µM] | fluorescence, % of fluorescent control [10] -0.0835% [at 3.72 µM] | activity change [18] 0.0011% [at 3.72 µM] | fluorescence, % of fluorescent control [11] 0.145% [at 3.72 µM] | fluorescence, % of fluorescent control [13] -0.0023% [at 3.72 µM] | fluorescence, % of fluorescein control [14] -0.0679% [at 3.72 µM] | fluorescence, % of fluorescent control [15] 0.0214% [at 3.72 µM] | activation [16] -0.603% [at 3.1 µM]

CCC1(CC)C(=O)NC(=O)NC1=O
inactive: Potency [1] | Potency [2] | Potency [4] | outcome [6] | outcome [7] | outcome [17] | outcome [8] | outcome [9] | outcome [10] | outcome [18] | outcome [11] | outcome [12] | outcome [13] | outcome [14] | outcome [15] | Potency [16] | Potency [19]
